Data: the supplement of paper PMC8975748
Counter-ions that a name gives are not always drawn.

System: Saccharomyces cerevisiae BY4741 SeMeCo community
Assay: z-score of subpopulation abundance vs DMSO median, subpopulation auxotrophic for HM; higher = larger share of this subpopulation than in DMSO controls
Details: 10 µM; 24 h; SM minimal medium; subpopulation (auxotrophy): HM
Method: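 Fluorescent four-plasmid SeMeCo (self-establishing metabolically cooperating S. cerevisiae BY4741 community; plasmids pH-mRuby2, pL-mWasabi, pU-eCFP, pM-TagRFP657) was grown 24 h in minimal SM medium with each Selleck FDA-approved drug at 10 µM in 384-well plates. Cells were fixed and imaged by high-content confocal microscopy. For each auxotrophic subpopulation (and the prototroph), a z-score gives the deviation from the DMSO vehicle-control population median.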

| SMILES | z-score of subpopulation abundance |
| --- | --- |
| COCCCOc1ccnc(C[S+]([O-])c2nc3ccccc3[nH]2)c1C (stereo not given) [Rabeprazole] | 0.01 |
| CCOC(=O)C1=C(COCCN)NC(C)=C(C(=O)OC)C1c1ccccc1Cl (stereo not given) [Amlodipine Besylate] | 4.12 |
| CCCCCCCCCCCCCCCC[N+](C)(C)C [Cetrimonium Bromide (CTAB)] | 10.1 |
| OB1OCc2cc(F)ccc21 [Tavaborole (AN-2690)] | 27.5 |
| CN1CC(=O)N2[C@H](c3ccc4c(c3)OCO4)c3[nH]c4ccccc4c3C[C@@H]2C1=O [Tadalafil] | 0.83 |
| CC1=CC[C@@](O)(C(C)C)CC1 [Terpinen-4-ol] | -0.39 |
| CCOC(=O)OC(C)OC1=C(C(=O)Nc2ccccn2)N(C)S(=O)(=O)c2ccccc21 (stereo not given) [Ampiroxicam] | -0.5 |
| CO/N=C(\C(=O)N[C@@H]1C(=O)N2C(C(=O)O)=C(CSc3nnnn3C)CS[C@H]12)c1csc(N)n1 [Cefmenoxime hydrochloride] | 0.28 |
| OCCN(CCO)c1nc(N2CCCCC2)c2nc(N(CCO)CCO)nc(N3CCCCC3)c2n1 [Dipyridamole] | 6.49 |
| O=C1c2cccc3c2[C@H](CCC3)CN1[C@@H]1CN2CCC1CC2 [Palonosetron] | -0.24 |
| Cn1nnnc1SCC1=C(C(=O)O)N2C(=O)[C@@H](NC(=O)[C@H](OC=O)c3ccccc3)[C@H]2SC1 [Cefamandole nafate] | 0.71 |
| O=C1Nc2ccccc2C1=O [Isatin] | -0.24 |
| CN[C@H]1C(=O)N[C@@H]2Cc3ccc(cc3)Oc3cc4cc(c3O[C@@H]3O[C@H](C(=O)O)[C@@H](O)[C@H](O)[C@H]3NC(=O)CCCCCCCCC(C)C)Oc3ccc(cc3Cl)[C@@H](O)[C@@H]3NC(=O)[C@H](NC(=O)[C@@H]4NC(=O)[C@@H](NC2=O)c2cc(cc(O)c2Cl)Oc2cc1ccc2O)c1ccc(O)c(c1)-c1c(O[C@H]2O[C@H](CO)[C@@H](O)[C@H](O)[C@@H]2O)cc(O)cc1[C@@H](C(=O)NCCCN(C)C)NC3=O [Dalbavancin] | -1.02 |
| CN1CCC(=C2c3ccccc3CCc3sccc32)CC1 [Pizotifen Malate] | -0.03 |
| CCC(=O)NS(=O)(=O)c1ccc(-c2c(-c3ccccc3)noc2C)cc1 [Parecoxib] | 0.95 |
| CC[C@H]1OC(=O)C[C@@H](O)[C@H](C)[C@@H](O[C@@H]2O[C@H](C)[C@@H](O)[C@H](N(C)C)[C@H]2O)[C@@H](CCN2C[C@H](C)C[C@H](C)C2)C[C@@H](C)C(=O)/C=C/C(C)=C/[C@@H]1CO[C@@H]1O[C@H](C)[C@@H](O)[C@@H](OC)[C@H]1OC [Tilmicosin] | 0.93 |
| C#C[C@]1(O)CC[C@H]2[C@@H]3CCC4=CCCC[C@@H]4[C@H]3C(=C)C[C@@]21CC [Desogestrel] | -0.05 |
| C#C[C@]1(O)CC[C@H]2[C@@H]3CCc4cc(OC5CCCC5)ccc4[C@H]3CC[C@@]21C [Quinestrol] | 0.17 |
| NC(=O)N1c2ccccc2C=Cc2ccccc21 [Carbamazepine] | -0.61 |
| CCOC(=O)c1c(CSc2ccccc2)n(C)c2cc(Br)c(O)c(CN(C)C)c12 [Arbidol HCl] | 0.29 |

| SMILES | z-score of subpopulation abundance |
| --- | --- |
| NC12CC3CC(CC(C3)C1)C2 [Amantadine] | -0.03 |
| COCCCN1CCC(NC(=O)c2cc(Cl)c(N)c3c2OCC3)CC1 [Prucalopride] | 0.24 |
| Cc1ccc(Sc2ccccc2N2CCNCC2)c(C)c1 [Vortioxetine] | -0.01 |
| Cn1nnc(-c2ccc(-c3ccc(N4C[C@H](COP(=O)(O)O)OC4=O)cc3F)cn2)n1 [Tedizolid Phosphate] | -0.87 |
| Clc1ccc(CCC(Cn2ccnc2)Sc2c(Cl)cccc2Cl)cc1 (stereo not given) [Butoconazole] | 1.61 |
| O=C1OCCN1/N=C/c1ccc([N+](=O)[O-])o1 [Furazolidone] | 0.39 |
| COc1cc2c(cc1OC)[C@@H]1Cc3ccc(OC)c(OC)c3CN1CC2 [Rotundine] | -0.02 |
| CCc1c(C)[nH]c2c1C(=O)C(CN1CCOCC1)CC2 (stereo not given) [Molindone hydrochloride] | -0.54 |
| CCOc1cc(NC(C)=O)ccc1C(=O)OC [Ethopabate] | -0.11 |
| C[N+](C)(C)CCOC(=O)CCC(=O)OCC[N+](C)(C)C [Succinylcholine Chloride Dihydrate] | 0.1 |
| CC1(C)S[C@@H]2[C@H](NC(=O)[C@H](N)c3ccccc3)C(=O)N2[C@H]1C(=O)OCOC(=O)[C@@H]1N2C(=O)C[C@H]2S(=O)(=O)C1(C)C [Sultamicillin Tosylate] | 0.76 |
| CC[C@@H]([C@H](C)O)n1ncn(-c2ccc(N3CCN(c4ccc(OC[C@@H]5CO[C@@](Cn6cncn6)(c6ccc(F)cc6F)C5)cc4)CC3)cc2)c1=O [Posaconazole] | 11.5 |
| CCCCCCCCCCCCCCCCOP(=O)([O-])OCC[N+](C)(C)C [Miltefosine] | 0.26 |
| NC(=O)Cc1cccc(C(=O)c2ccccc2)c1N [Nepafenac] | 0.5 |
| CC[C@H]1OC(=O)C[C@@H](O)[C@H](C)[C@@H](O[C@@H]2O[C@H](C)[C@@H](O)[C@H](N(C)C)[C@H]2O)[C@@H](CCN2C[C@H](C)C[C@H](C)C2)C[C@@H](C)C(=O)/C=C/C(C)=C/[C@@H]1CO[C@@H]1O[C@H](C)[C@@H](O)[C@@H](OC)[C@H]1OC [Tilmicosin phosphate] | -0.03 |
| COc1ccc(CNc2nc(N3CCC[C@H]3CO)ncc2C(=O)NCc2ncccn2)cc1Cl [Avanafil] | 0.22 |
| CN(C)[C@@H]1C(=O)C(C(N)=O)=C(O)[C@@]2(O)C(=O)C3=C(O)c4c(O)ccc(Cl)c4[C@@H](O)[C@H]3C[C@@H]12 [Demeclocycline HCl] | -1 |
| Nc1nc(/C(=C/CC(=O)O)C(=O)N[C@@H]2C(=O)N3C(C(=O)O)=CCS[C@H]23)cs1 [Ceftibuten dihydrate] | -0.56 |
| CCn1cc(C(=O)O)c(=O)c2cnc(N3CCNCC3)nc21 [Pipemidic acid] | 0.81 |
| CC(C)[C@H]1CC[C@H](C(=O)N[C@H](Cc2ccccc2)C(=O)O)CC1 [Nateglinide] | 0.65 |
